Rows were chosen to be rich in hits. Some 1.8% of all compounds tested hit in one or more screens of this group.
KAT2A inh: blocks human GCN5L2 histone acetyltransferase | GCN5L2 HAT assay, ThioGlo1 CoA-SH fluorescence | Potency, µM (titrated, usually from 58.9 µM), usual class: inhibitors | 390,000 compounds, 0.21% hits | AID 504327
Target sequence (Q92830 whole entry, looked up): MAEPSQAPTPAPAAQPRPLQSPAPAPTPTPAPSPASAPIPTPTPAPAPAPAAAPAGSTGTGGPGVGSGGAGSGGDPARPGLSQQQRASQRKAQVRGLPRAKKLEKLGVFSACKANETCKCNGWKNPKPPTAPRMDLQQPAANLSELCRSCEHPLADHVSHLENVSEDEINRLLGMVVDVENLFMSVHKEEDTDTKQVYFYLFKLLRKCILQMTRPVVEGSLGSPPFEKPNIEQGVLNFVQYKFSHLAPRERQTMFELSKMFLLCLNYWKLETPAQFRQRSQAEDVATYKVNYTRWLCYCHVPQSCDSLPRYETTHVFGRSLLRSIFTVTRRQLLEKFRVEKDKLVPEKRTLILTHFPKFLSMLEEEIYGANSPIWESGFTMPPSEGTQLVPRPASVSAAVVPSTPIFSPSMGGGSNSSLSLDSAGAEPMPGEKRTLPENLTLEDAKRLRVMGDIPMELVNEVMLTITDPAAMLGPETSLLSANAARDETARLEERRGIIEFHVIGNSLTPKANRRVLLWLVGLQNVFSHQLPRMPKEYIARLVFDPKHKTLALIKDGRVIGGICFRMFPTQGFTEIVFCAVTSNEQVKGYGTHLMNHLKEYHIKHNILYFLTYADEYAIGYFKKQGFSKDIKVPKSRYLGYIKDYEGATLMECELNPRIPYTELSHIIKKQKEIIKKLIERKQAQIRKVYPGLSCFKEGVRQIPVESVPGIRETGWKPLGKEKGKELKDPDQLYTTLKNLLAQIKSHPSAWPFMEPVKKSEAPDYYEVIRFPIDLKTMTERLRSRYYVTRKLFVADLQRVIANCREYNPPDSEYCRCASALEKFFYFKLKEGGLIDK
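ThioGlo1-coupled HAT assay: 20nM GCN5L2, 70uM acetyl-CoA, 75uM H3(1-25) peptide, pH 7.5. Fluorescence read at 340/540nm at start and after 20 min at room temperature.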
TrxR1 substrate: rat thioredoxin reductase 1 substrate activity; purified TrxR1 substrate turnover, NADPH consumption readout; Potency, µM (series often up to 114 µM); 390,000 compounds, 0.01% hits; note: nearly all actives have a fitted effect of over 50% in size
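Rat TrxR1, dispensed at 90 nM, was prereduced with 400 uM NADPH (final) for 5 min at ~22 deg C, then incubated with compound 15 min before 400 uM selenite. A first-read NADPH fluorescence drop versus no-compound background flagged substrates.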
TrxR1 inh-1: inhibitors of rat thioredoxin reductase 1. O89049. recombinant rTrxR1, NADPH fluorescence consumption, selenite substrate. Potency, µM (top dose mostly 114 µM), actives largely listed as inhibitors. 390,000 compounds, 1% hits. AID 588453; note: nearly all actives have a fitted effect of over 65% in size
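Rat TrxR1 (90 nM in the dispensed reagent) was pre-reduced with 400 uM NADPH for 5 min at room temperature, then incubated with compound for 15 min. After 400 uM selenite was added, NADPH fluorescence (Ex 340/Em 450 nm) was followed for 8 min.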
VDR inh: inhibitors of human vitamin D receptor; VDR-SRC2-3 peptide fluorescence polarization, 2 h; Potency, µM, most hits filed as inhibitors; 400,000 compounds, 0.93% hits; AID 504847
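Signal is fluorescence polarization, reporting how far test compounds block the interaction of VDR with the SRC2-3 coregulator peptide after a 2 h room-temperature incubation.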
VDR confirm: inhibits human vitamin D receptor, primary hit validation | shares compounds with VDR inh | VDR-coactivator inhibition assay, qHTS confirmation | Potency, µM, most hits filed as inhibitors | 840 compounds, 89% hits
VDR FP fluor: blocks human VDR-coactivator binding in fluorescein assay; Potency, µM (top dose mostly 57.1 µM), most hits filed as inhibitors; 840 compounds, 48% hits; shares compounds with VDR inh; VDR-coactivator binding, fluorescein fluorescence polarization
VDR bla reporter: confirmation of human vitamin D receptor inhibitors in reporter cells. VDR beta-lactamase reporter cells, FRET ratio; cells co-treated with VDR agonist LG190178. 840 compounds, 23% hits. Potency, µM (doses to about 46.1 µM), usual class: inhibitors. shares compounds with VDR inh. AID 602202
VDR cytotox: cell toxicity, VDR inhibitor hit counter-screen; shares compounds with VDR inh; cytotoxicity counter-screen, cell viability, qHTS; Potency, µM (series often up to 48.3 µM), hits mostly cytotoxic; 840 compounds, 18% hits; note: nearly all actives have a fitted effect of over 75% in size
TRb-SRC2 inh: disrupts human TRb binding to SRC2 peptide in AlphaScreen; shares compounds with TrxR1 inh-1; AlphaScreen TRb LBD-SRC2 peptide binding, luminescence; Potency, µM; 30 compounds, 50% hits; AID 2444; calls by dose curve
HepG2 tox: HepG2 cytotoxicity, 72 h ATP readout | Potency, µM | 40 compounds, 50% hits | shares compounds with TrxR1 inh-1 | AID 2447 | HepG2 viability, ATP luminescence (CellTiter-Glo), 72 h; calls by dose curve
AR-SRC2 inh: selectivity of TRb-SRC2 inhibitors: human androgen receptor-SRC2 inhibition | shares compounds with TrxR1 inh-1 | AR-LBD Tx-SRC2-3 fluorescence polarization, 3 h | calls only | 25 tested, under 10 active | AID 2448; call rule not given here
PPARg-DRIP2 inh: disrupts human PPARgamma binding to DRIP-2 peptide. shares compounds with TrxR1 inh-1. PPARg LBD / Texas Red DRIP-2 peptide, fluorescence polarization, 3 h. Potency, µM. 25 tested, under 10 active. AID 2449; calls by dose curve
VDR SRC2 FP: selectivity of TRb-SRC2 inhibitors: human vitamin D receptor-SRC2 inhibition; shares compounds with TrxR1 inh-1; VDR LBD/SRC2-3 peptide, fluorescence polarization, 3 h; Potency, µM; 25 tested, under 10 active; AID 2455; calls by dose curve
TRb-SRC2 FP Fluo: disrupts human TRb binding to fluorescein-SRC2 peptide | 20 tested, under 10 active | shares compounds with TrxR1 inh-1 | Potency, µM | TRb LBD / fluorescein-SRC2 peptide, fluorescence polarization; call rule not given here
GR inh: inhibits human glutathione reductase in TrxR1 counterassay; 55 tested, under 10 active; purified GR, DTNB reduction absorbance 405 nm kinetic; shares compounds with TrxR1 inh-1; AID 652020; activity change, negative = inhibition, % at 57.1 µM
TrxR1 inh-2: rat TrxR1 inhibition, primary screen retest | 55 compounds, 50% hits | AID 652023 | Potency, µM, hits mostly inhibitors | shares compounds with TrxR1 inh-1 | recombinant TrxR1, NADPH fluorescence consumption, selenite substrate
TrxR1 insulin MOA: TrxR1 inhibition in insulin mechanism assay; TrxR1 Trx-coupled insulin reduction, NADPH absorbance 340 nm; 55 compounds, 20% hits; Potency, µM; shares compounds with TrxR1 inh-1;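 active = compounds with a measured potency under 100 micromolar; inconclusive = filed, but no rule given; inactive = potency at or above that, or unmeasurable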
TrxR1 inh-3: rat thioredoxin reductase 1 inhibition, DTNB assay. shares compounds with TrxR1 inh-1. purified TrxR1, DTNB reduction, A412. Potency, µM. 55 compounds, 90% hits. AID 652256;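 active = a half-inhibiting concentration could be measured and was below 100 µM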
Of the large screens only hits and unclear results are named; the others gave an inactive call (follow-up assays come after a bar, where shown). Unless noted, calls come from the whole dose curve; as a rule, active = well fitted curve in the direction sought with a large enough effect; inconclusive = small, poorly fitted or top-dose-only effect, or another doubt; inactive = no such curve, though single readings can be large; an effect the other way counts as inactive or inconclusive.

CC(C)NS(=O)(=O)c1ccc(OCC(=O)N2CCN(c3ccccc3F)CC2)cc1	none
COC(=O)C[C@H]1c2cc(F)ccc2S(=O)(=O)N1C1CC1	none (no result: KAT2A inh, VDR inh)
Cc1ccccc1NC(=O)COC(=O)c1ccc(S(C)(=O)=O)c([N+](=O)[O-])c1	TrxR1 inh-1 2.51µM | TRb-SRC2 inh 27.5µM | HepG2 tox inconclusive | AR-SRC2 inh inactive | PPARg-DRIP2 inh inactive | VDR SRC2 FP inactive | TRb-SRC2 FP Fluo inactive
CCn1nc(C)cc1C(=O)OCC(=O)c1ccc(Cl)cc1	none
COc1ccc(C(=O)/C=C/C(=O)N(CC(=O)NC2CCCCC2)Cc2ccccc2)c(O)c1	TrxR1 inh-1 3.16µM, VDR inh 28.2µM | VDR confirm 11.9 | VDR FP fluor inconclusive | VDR bla reporter 13µM | VDR cytotox inconclusive
Cn1cc(-c2cccc(Cl)c2)cc(C#N)c1=O	none
O=C(O)CCn1c(SCc2ccccc2)nc2ccccc21	none
CS(=O)(=O)c1ccc(C(=O)OCC(=O)Nc2cc(C(F)(F)F)ccc2Cl)cc1[N+](=O)[O-]	TrxR1 inh-1 8.91µM, VDR inh inconclusive (no result: KAT2A inh) | TRb-SRC2 inh 16.7µM | HepG2 tox 16.8µM | AR-SRC2 inh inactive | PPARg-DRIP2 inh inactive | VDR SRC2 FP inconclusive | TRb-SRC2 FP Fluo inactive
O=c1c(Cl)c(Cl)cnn1Cc1nnc(-c2ccc(Cl)cc2)o1	TrxR1 inh-1 7.08µM, VDR inh inconclusive | VDR confirm inconclusive | VDR FP fluor inconclusive | VDR bla reporter inconclusive | VDR cytotox inconclusive | GR inh inactive | TrxR1 inh-2 8.44 | TrxR1 insulin MOA inactive | TrxR1 inh-3 3.44µM
O=C(CCC1CCCN(C(=O)C2=CCCC2)C1)N1CCN(c2ccccn2)CC1 (configuration not stated)	none
CC(=O)c1cccc(NC(=O)COC(=O)c2ccc(S(C)(=O)=O)c([N+](=O)[O-])c2)c1	TrxR1 inh-1 1.58µM | TRb-SRC2 inh 86.8µM | HepG2 tox inconclusive | AR-SRC2 inh inactive | PPARg-DRIP2 inh inactive | VDR SRC2 FP 59.7µM | TRb-SRC2 FP Fluo inconclusive
Cc1nnc(NC(=O)c2c(-c3ccccc3)noc2C)s1	none
COc1cc(CN2CCCCC2C(=O)Nc2ccc(Oc3ccccc3)nc2)ccc1O (configuration not stated)	TrxR1 inh-1 12.6µM | GR inh inactive | TrxR1 inh-2 inconclusive | TrxR1 insulin MOA inactive | TrxR1 inh-3 0.14µM
CS(=O)(=O)c1ccc(C(=O)OCC(=O)Nc2ccc(OC(F)(F)F)cc2)cc1[N+](=O)[O-]	TrxR1 inh-1 3.55µM (no result: KAT2A inh) | TRb-SRC2 inh 16.7µM | HepG2 tox inactive | AR-SRC2 inh inactive | PPARg-DRIP2 inh inactive | VDR SRC2 FP inactive | TRb-SRC2 FP Fluo inactive
CC1(C)Cc2c(sc3ncnc(N)c23)CO1	none
C=CCSc1nnc(NC(=O)c2nc(SCC)ncc2Cl)s1	none
CC(=O)c1cccc(NC(=O)C(C)OC(=O)c2ccc(S(C)(=O)=O)c([N+](=O)[O-])c2)c1 (configuration not stated)	TrxR1 inh-1 7.08µM, VDR inh inconclusive (no result: KAT2A inh) | TRb-SRC2 inh 39.9µM | HepG2 tox inconclusive | AR-SRC2 inh inactive | PPARg-DRIP2 inh inconclusive | VDR SRC2 FP inconclusive | TRb-SRC2 FP Fluo 61.9µM

Compound activity deposited in PubChem BioAssay by National Center for Advancing Translational Sciences (NCATS).
